Screen size: about 48,000 compounds; about 13,000 (27%) showed an effect of 50% or more. Some of the results follow.
tested on: Wolbachia pipientis; test: Anti-Wolbachia Cell-Based Screen; format: functional; design: scale not given: in the data most compounds retested in dose-response had high values; conditions: 5 µM

Row | Structure (SMILES) | Percent Effect
1 | O=C(O)C(F)(F)F.O=C(c1cnccn1)N1CC2(CCN(Cc3ccsc3)C2)C1 | 96.61%
2 | Cc1nc(C(=O)N2CCCC(n3cncn3)C2)cs1 (stereo unspecified) | -4.147%
3 | CN(C)CC1CN(Cc2cccc(C(=O)N(C)C)c2)CCO1 (stereo unspecified) | 13.75%
4 | COCCN1CCCC1c1nccnc1Nc1nccs1 (stereo unspecified) | 95.24%
5 | Cc1noc(C)c1C(=O)NCCN1CCN(c2ccccc2)CC1 | 7.051%
6 | O=C(Nc1ccc(F)cc1)N1C[C@H]2CC[C@@H]1CN(Cc1cccnc1)C2 | -11.36%
7 | NS(=O)(=O)CC1CCN(c2ncccc2C(F)(F)F)CC1 | -0.5729%
8 | CC(c1nc(C2CC2)no1)N1CCN(Cc2ccc(C#N)cc2)CC1 (stereo unspecified) | 26.07%
9 | CN(CCS(C)(=O)=O)C1CCCN(Cc2noc(C3CC3)n2)C1 (stereo unspecified) | 107.2%
10 | CC1CCN(C)c2ccccc2N1C(=O)c1ccc(=O)n(C)c1 (stereo unspecified) | -5.744%
11 | c1ccc(CN2CCN(c3ccc4nncn4n3)CC2)nc1 | 81.68%
12 | CCCNC(=O)C(C)Oc1ccc(F)cc1 (stereo unspecified) | -16.03%
13 | CCc1nc(N)nc(N2CCCC3(CCOCC3)C2)c1C | 10.4%
14 | O=C(C1CN(c2ncc(F)cn2)CC12CCOCC2)N1CC=CC1.O=C(O)C(F)(F)F (stereo unspecified) | -11.35%
15 | OCCCN1CCCC1c1nc(Cc2ccc(F)cc2)no1 (stereo unspecified) | -4.354%
16 | N#Cc1ccccc1N1CCN(C(=O)NCC(=O)N2CCCC2)CC1 | -1.371%
17 | COc1ccccc1N(C)S(=O)(=O)c1cc(C(=O)O)cs1 | 22.41%
18 | Fc1ccc(-c2cnc(CN3CCCC3Cn3cccn3)o2)cc1 (stereo unspecified) | -6.963%
19 | CC(C)Cc1noc(CC2CCS(=O)(=O)C2)n1 (stereo unspecified) | -7.316%
20 | Cc1cnc(CN2CCOC(Cn3nc(C)nc3C)C2)cn1 (stereo unspecified) | 1.014%
21 | COc1ccccc1CN1CC[C@]2(C[C@@H](OCC(=O)N(C)C)CO2)C1.O=C(O)C(F)(F)F | -8.079%
22 | CN1CCCC1(CCCc1cccnc1)C(=O)NCc1nccn1C (stereo unspecified) | 97.51%
23 | CCn1cc(S(=O)(=O)N2CCC(C)Sc3ccccc32)cn1 (stereo unspecified) | -6.533%
24 | CN(C)C(=O)CO[C@H]1CO[C@@]2(CCN(Cc3ccsc3)C2)C1.O=C(O)C(F)(F)F | -11.41%
25 | CC1CS(=O)(=O)CCN1Cc1ccccc1OCC(F)(F)F (stereo unspecified) | -0.5987%
26 | CN1CC(C(=O)Nc2ccc(OCC(F)(F)C(F)F)nc2)CC1=O (stereo unspecified) | 108%

Row | Structure (SMILES) | Percent Effect
27 | Cn1ccnc1Sc1ncc(C(=O)N2CCCCC2)cc1Cl | 1.099%
28 | NS(=O)(=O)CCNC(=O)C1(c2ccccc2)CC1 | -12.67%
29 | CC(C)NC(=O)[C@@]12CCO[C@@H]1CCN(Cc1ccco1)C2.O=C(O)C(F)(F)F | 113.3%
30 | O=C([C@@H]1CCO[C@@H]2CCN(Cc3cccnc3)C[C@H]21)N1CCCCO1 | 13.27%
31 | Cc1ccc(CN2C[C@@H](C(=O)O)[C@H](c3cccnc3)C2)s1 | -1.112%
32 | CCS(=O)(=O)CCNc1nc(C2CCCC2)nc2c1cnn2C | 3.087%
33 | O=S(=O)(NCc1ccccc1Cn1cncn1)N1CCCCC1 | 112.9%
34 | NS(=O)(=O)c1ccc(NCc2ccccc2F)cc1C(F)(F)F | -7.773%
35 | Cc1ccccc1CSc1nc(N)cc(N2C[C@H](O)[C@@H](N(C)C)C2)n1 | -0.3306%
36 | O=C(NC(c1ccc(Cl)cc1)C(F)(F)F)c1nc(=O)[nH][nH]1 (stereo unspecified) | -8.616%
37 | COc1ccc(-c2n[nH]cc2CN(C)Cc2nnc(C)o2)c(F)c1 | 5.542%
38 | Cc1cc(C)c2c(c1)C(NC(=O)CSc1nnc[nH]1)CCO2 (stereo unspecified) | 8.701%
39 | COc1cccc(OC)c1C(=O)NCC(c1cccn1C)N1CCCC1 (stereo unspecified) | 106.6%
40 | O=C(O)C(F)(F)F.O=S(=O)(C1CC1)N1CCC[C@]2(C[C@@H](Oc3ccccn3)CO2)C1 | 2.781%
41 | NS(=O)(=O)CCNC(=O)c1cc2cccc(F)c2o1 | -1.054%
42 | COc1cc(OC)c(-c2nc3c([nH]2)c(C2CC2)nn3C)cc1OC | 11.95%
43 | CCc1ccc2nc(C)cc(C(=O)NCc3csc(N(C)C)n3)c2c1 | -26.8%
44 | COc1ccnc(N(C)Cc2ccco2)n1 | 6.13%
45 | O=C(Nc1nnn[nH]1)c1ccc(-n2cccc2)c(F)c1 | -12.4%
46 | CC(CCn1cccn1)Nc1ccc(-c2nccn2C)nn1 (stereo unspecified) | -7.65%
47 | Cc1cc(C(=O)N2CCCC(c3noc(C)n3)C2)[nH]n1 (stereo unspecified) | -10.2%
48 | O=C(NC[C@H]1OC[C@@H]2CCN(Cc3ccco3)C[C@@H]21)c1ccsc1.O=C(O)C(F)(F)F | 14.6%
49 | O=C(NCC1CCOC1)c1ccc(-c2ccccc2)[nH]c1=O (stereo unspecified) | 96.09%
50 | COC(=O)c1cccc(OCCn2nc(-c3cccs3)oc2=O)c1 | 2.853%
51 | CN(Cc1cccnc1)C[C@H]1OC[C@@H]2CCN(c3ncccn3)C[C@@H]21 | -26.32%
52 | O=C(c1cc(CC2(NCC3CCCCC3)COC2)no1)N1CCCCC1 | 0.2272%

Row | Structure (SMILES) | Percent Effect
53 | COCc1cn(CC2CCN(Cc3nc(C)c[nH]3)CC2)nn1 | 122.2%
54 | O=C(c1cnn(-c2ccccc2Cl)c1)N1CCN(CCO)CC1 | 103.1%
55 | CC(=O)N1CCC(c2nccnc2CNC(=O)c2cc[nH]n2)CC1 | 109.1%
56 | O=C(NC1CC1)N1CCc2ccc(=O)n(CC3CC3)c2CC1 | 7.486%
57 | CC(=O)NCc1ccc(-c2ccccc2C(=O)O)cn1 | 125.9%
58 | O=C(c1ccccn1)N1Cc2nccn2CC(COc2cccnc2)C1 (stereo unspecified) | -5.974%
59 | CC(C)NC(=O)c1ccc2c(c1)C(c1nc[nH]n1)CN2C (stereo unspecified) | -2.409%
60 | CC(=O)N1Cc2ccccc2C[C@H]1C(=O)N(C)CCc1ccccn1 | -17.28%
61 | COc1cc(C)sc1C(=O)N1CC(c2cccnc2)C1 | -11.08%
62 | O=C(NCC1(O)CCOCC1)c1ccn(-c2ccccc2F)n1 | -4.813%
63 | CC1CCc2nc(O)c(C(=O)NCc3ccccn3)cc2C1 (stereo unspecified) | 0.7211%
64 | O=c1[nH]cnc2c1CCN(S(=O)(=O)c1ccc(Cl)cc1)C2 | 81.06%
65 | Cn1ncc(C(=O)O)c1C(=O)Nc1nc2ccc(Br)cc2s1 | 84.26%
66 | CNC(=O)c1cnc(/C=C/c2cc(OC)c(O)c(OC)c2)s1 | -7.095%
67 | O=C(NCc1nncn1C1CC1)C1(c2cccc(F)c2)CCOCC1 | 0.3927%
68 | Cc1cc(S(=O)(=O)NCC[S+](C)[O-])c(F)cc1F (stereo unspecified) | 90.6%
69 | Cc1nc(CN2CCCC(CCc3ccccc3C)C2)c[nH]1 (stereo unspecified) | 4.75%
70 | CC(O)CN1CCC(CN(C)Cc2cccc(C#N)c2)CC1 (stereo unspecified) | -3.336%
71 | COCCOC(=O)N1CCN2C[C@@H](CO)[C@H](c3ccccc3)[C@H]2C1 | 99.06%
72 | NS(=O)(=O)N1CCc2ccc(NC(=O)CC(F)(F)F)cc21 | -10.92%
73 | O=C(N1CCCC1)N1C[C@H]2CC[C@@]3(N=C(c4ccccc4)NC3=O)[C@H]2C1 | -1.269%
74 | O=C(NCC1CC1)[C@H]1CC[C@@H]2[C@@H](CCN2Cc2nccs2)O1 | 114.7%
75 | O=C(NCC1CC1)c1nc2c(o1)CN(CC1CC1)C2.O=C(O)C(F)(F)F | -8.922%
76 | CC(C)c1ncc(C(=O)N2CCOCC2CC(=O)c2ccco2)s1 (stereo unspecified) | 131.2%
77 | CC(NC(=O)C1CCN(C(C)C)CC1)c1nncn1C1CCCC1 (stereo unspecified) | -21.33%
78 | CC(C)NC(=O)N1CCC(c2nnc3n2CCNC3)CC1 | 121.8%

Row | Structure (SMILES) | Percent Effect
79 | CC(C)Oc1ncccc1CNC(=O)N1CCC(C(N)=O)C1 (stereo unspecified) | -8.219%
80 | O=C(c1cccnc1N1CCOC(c2ccc(F)cc2)C1)N1CCCC1 (stereo unspecified) | 5.755%
81 | CC(C)(C)c1cc(=O)n2c(n1)SCC(C(=O)NCc1ccccn1)C2 (stereo unspecified) | 106.1%
82 | Cn1ccnc1CN1CCCC(Cc2ccnc3ccncc23)CC1.O=CO (stereo unspecified) | 122.1%
83 | Cc1cc(C)c2nc(CN3CCC(N4CCOCC4)CC3)cc(O)c2c1 | -11.95%
84 | Cc1ccc(CNC(=O)c2nc3c(o2)CN(c2ncccn2)C3)o1 | -19.04%
85 | Cc1cc(C)cc(OCCN(C)Cc2cscn2)c1 | -4.131%
86 | COc1ccccc1OC1(C(=O)O)CCN(c2ncnc(C)c2C)CC1 | -46.26%
87 | Cc1ccc(-c2nc(CN3CCN(CCO)CC3)co2)cc1 | 88.55%
88 | CNC(=O)CN1CCCC(Cc2ccccc2OC)C1 (stereo unspecified) | 4.844%
89 | CCOc1ncccc1C(=O)N1CCCC(c2nncn2C)C1 (stereo unspecified) | 139.9%
90 | CC(C)C(NC(=O)Nc1ccccn1)c1cccs1 (stereo unspecified) | 56.05%
91 | O=C(O)CC(O)(CC(=O)O)C(=O)O.O[C@]1(c2ccccn2)CC[C@@H]2CN(Cc3cccc4ncccc34)C[C@@H]21 | -10.13%
92 | CCOC(=O)c1nc(COc2c(C)occc2=O)no1 | 107.7%
93 | CCN(Cc1ccoc1)C(=O)NC1CCN(CC=C(C)C)CC1 | -3.465%
94 | Cn1nnc2cc(C(=O)NS(=O)(=O)c3ccc(F)cc3)ccc21 | -8.568%
95 | CNC(=O)CN1CCCC1c1ccccc1Br (stereo unspecified) | 2.059%
96 | Cc1ccc(C(N)c2cccc(S(C)(=O)=O)c2)cc1 (stereo unspecified) | 1.85%
97 | CCOC1CCN(C(=O)NCc2ccc(C(=O)N(C)C(C)C)cc2)CC1 | -14.18%
98 | NC(=O)CN1CCN(CC2CC2)c2ccccc21 | -6.284%
99 | CN(C)S(=O)(=O)Nc1ccc(-n2nncc2C(F)(F)F)cc1 | -14.8%
100 | COc1ccc(Cn2c(C3CCNCC3)cc3cccnc32)cc1.Cl | 109.4%
101 | CCN(C)C[C@@H]1CN(Cc2cnc3c(S(C)(=O)=O)cnn3c2)C[C@@H]1CO | -15.72%

Source: ChEMBL document CHEMBL3988442, “University of Dundee, Small-Polar-MMV Screening Library” (2021)
